Measured values as given in the supplement of paper PMC10849652.
Of roughly 8,800 targets only a part is listed; those with a hit were picked by preference. About 0.5% of all pairs of compound and target were hits. Unmarked numbers belong to inactive results.

Key:
Test in all cases: log2 fold change, soluble protein after heating vs DMSO (PISA); higher = thermal stabilisation; K562 lysate, 10 uM; active = over 0.2 and 3.5 SD of the protein, either way, in both replicates (recomputed)
nilotinib = compound: Cc1cn(-c2cc(NC(=O)c3ccc(C)c(Nc4nccc(-c5cccnc5)n4)c3)cc(C(F)(F)F)c2)cn1 [nilotinib]
Method in brief: (§1)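 A 30 min treatment with 10 μM compound was applied to crude K562 extract at 1 mg/mL protein in PBS pH 7.4 with 1 mM MgCl2. Heating for 3 min spanned 48°C-58°C, after which aliquots were pooled, adjusted to 0.5% NP-40 at 4°C and spun at 21,000xg for 90 min. TMTpro 16plex LC-MS/MS of the supernatant, with channel sums equalised, gave values recorded as log-two fold change in thermal stability against solvent controls, from duplicates.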

[1] = compound: Cc1nc(Nc2n[nH]c3c2CN(C(=O)N[C@H](CN(C)C)c2ccccc2)C3(C)C)c2sccc2n1
Method in brief: as §1

dasatinib = compound: Cc1nc(Nc2ncc(C(=O)Nc3c(C)cccc3Cl)s2)cc(N2CCN(CCO)CC2)n1 [dasatinib]
Method in brief: as §1

[2] = compound: Cc1ncc(-c2ccnc(Nc3ccc(S(C)(=O)=O)cc3)n2)n1C(C)C
Method in brief: as §1

[3] = compound: Cn1cc(-c2ccc3c(c2)CCN3C(=O)Cc2cccc(C(F)(F)F)c2)c2c(N)ncnc21
Method in brief: as §1

quisinostat = compound: Cn1cc(CNCC2CCN(c3ncc(C(=O)NO)cn3)CC2)c2ccccc21 [quisinostat]
Method in brief: as §1

tipifarnib = compound: Cn1cncc1[C@@](N)(c1ccc(Cl)cc1)c1ccc2c(c1)c(-c1cccc(Cl)c1)cc(=O)n2C [tipifarnib]
Method in brief: as §1

[4] = compound: NC(=O)Nc1cc(-c2cccc(F)c2)sc1C(=O)N[C@H]1CCCNC1
Method in brief: as §1

[5] = compound: NC(=O)c1cnc(N[C@@H]2CCCC[C@@H]2N)nc1Nc1cccc(-n2nccn2)c1
Method in brief: as §1

[6] = compound: NC1(c2ccc(-c3nc4ccn5c(=O)[nH]nc5c4cc3-c3ccccc3)cc2)CCC1
Method in brief: as §1

[7] = compound: NCC(=O)Nc1ccc(-n2nc(C(F)(F)F)cc2-c2ccc3c(ccc4ccccc43)c2)cc1
Method in brief: as §1

vorinostat = compound: O=C(CCCCCCC(=O)Nc1ccccc1)NO [vorinostat]
Method in brief: as §1

silmitasertib = compound: O=C(O)c1ccc2c(c1)nc(Nc1cccc(Cl)c1)c1ccncc12 [silmitasertib]
Method in brief: as §1

[8] = compound: O=C1NC(=O)C(c2cnc3ccccn23)=C1c1cn2c3c(cc(F)cc13)CN(C(=O)N1CCCCC1)CC2
Method in brief: as §1

entospletinib = compound: c1cn2cc(-c3ccc4cn[nH]c4c3)nc(Nc3ccc(N4CCOCC4)cc3)c2n1 [entospletinib]
Method in brief: as §1

Chain of UniProt Q8WU79 (Q8WU79 whole entry, looked up): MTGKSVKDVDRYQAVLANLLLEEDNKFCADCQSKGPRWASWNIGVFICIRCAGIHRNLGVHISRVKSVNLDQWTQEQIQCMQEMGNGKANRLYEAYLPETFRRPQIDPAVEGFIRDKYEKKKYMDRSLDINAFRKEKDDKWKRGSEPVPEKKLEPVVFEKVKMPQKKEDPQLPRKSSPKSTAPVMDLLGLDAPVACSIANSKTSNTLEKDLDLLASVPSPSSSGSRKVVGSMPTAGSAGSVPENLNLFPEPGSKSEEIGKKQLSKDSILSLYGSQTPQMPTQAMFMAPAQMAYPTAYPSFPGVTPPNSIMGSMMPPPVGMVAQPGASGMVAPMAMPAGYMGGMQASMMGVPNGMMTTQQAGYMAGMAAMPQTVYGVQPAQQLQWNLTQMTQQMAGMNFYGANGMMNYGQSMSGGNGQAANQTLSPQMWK
Chain of UniProt Q01130 (Q01130 whole entry, looked up): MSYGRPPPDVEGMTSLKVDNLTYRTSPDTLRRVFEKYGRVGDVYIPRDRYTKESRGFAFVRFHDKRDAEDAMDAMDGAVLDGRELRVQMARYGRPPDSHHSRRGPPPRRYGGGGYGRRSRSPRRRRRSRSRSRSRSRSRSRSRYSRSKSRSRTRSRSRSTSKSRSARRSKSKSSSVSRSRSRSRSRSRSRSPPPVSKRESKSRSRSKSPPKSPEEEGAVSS
Chain of UniProt Q6KCM7 (Q6KCM7 whole entry, looked up): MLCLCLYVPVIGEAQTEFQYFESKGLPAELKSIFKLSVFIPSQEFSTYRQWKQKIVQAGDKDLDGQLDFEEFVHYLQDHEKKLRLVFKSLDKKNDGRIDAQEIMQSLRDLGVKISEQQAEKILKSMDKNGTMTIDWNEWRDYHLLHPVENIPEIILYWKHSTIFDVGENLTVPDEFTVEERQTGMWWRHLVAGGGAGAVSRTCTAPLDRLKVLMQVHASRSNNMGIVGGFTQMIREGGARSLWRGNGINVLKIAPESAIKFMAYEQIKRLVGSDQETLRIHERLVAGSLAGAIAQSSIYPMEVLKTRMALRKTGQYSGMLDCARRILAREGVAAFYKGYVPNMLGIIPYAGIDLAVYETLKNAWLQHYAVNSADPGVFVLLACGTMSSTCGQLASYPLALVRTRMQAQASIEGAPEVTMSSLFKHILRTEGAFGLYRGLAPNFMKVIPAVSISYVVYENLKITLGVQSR
Chain of UniProt Q96R06 (Q96R06 whole entry, looked up): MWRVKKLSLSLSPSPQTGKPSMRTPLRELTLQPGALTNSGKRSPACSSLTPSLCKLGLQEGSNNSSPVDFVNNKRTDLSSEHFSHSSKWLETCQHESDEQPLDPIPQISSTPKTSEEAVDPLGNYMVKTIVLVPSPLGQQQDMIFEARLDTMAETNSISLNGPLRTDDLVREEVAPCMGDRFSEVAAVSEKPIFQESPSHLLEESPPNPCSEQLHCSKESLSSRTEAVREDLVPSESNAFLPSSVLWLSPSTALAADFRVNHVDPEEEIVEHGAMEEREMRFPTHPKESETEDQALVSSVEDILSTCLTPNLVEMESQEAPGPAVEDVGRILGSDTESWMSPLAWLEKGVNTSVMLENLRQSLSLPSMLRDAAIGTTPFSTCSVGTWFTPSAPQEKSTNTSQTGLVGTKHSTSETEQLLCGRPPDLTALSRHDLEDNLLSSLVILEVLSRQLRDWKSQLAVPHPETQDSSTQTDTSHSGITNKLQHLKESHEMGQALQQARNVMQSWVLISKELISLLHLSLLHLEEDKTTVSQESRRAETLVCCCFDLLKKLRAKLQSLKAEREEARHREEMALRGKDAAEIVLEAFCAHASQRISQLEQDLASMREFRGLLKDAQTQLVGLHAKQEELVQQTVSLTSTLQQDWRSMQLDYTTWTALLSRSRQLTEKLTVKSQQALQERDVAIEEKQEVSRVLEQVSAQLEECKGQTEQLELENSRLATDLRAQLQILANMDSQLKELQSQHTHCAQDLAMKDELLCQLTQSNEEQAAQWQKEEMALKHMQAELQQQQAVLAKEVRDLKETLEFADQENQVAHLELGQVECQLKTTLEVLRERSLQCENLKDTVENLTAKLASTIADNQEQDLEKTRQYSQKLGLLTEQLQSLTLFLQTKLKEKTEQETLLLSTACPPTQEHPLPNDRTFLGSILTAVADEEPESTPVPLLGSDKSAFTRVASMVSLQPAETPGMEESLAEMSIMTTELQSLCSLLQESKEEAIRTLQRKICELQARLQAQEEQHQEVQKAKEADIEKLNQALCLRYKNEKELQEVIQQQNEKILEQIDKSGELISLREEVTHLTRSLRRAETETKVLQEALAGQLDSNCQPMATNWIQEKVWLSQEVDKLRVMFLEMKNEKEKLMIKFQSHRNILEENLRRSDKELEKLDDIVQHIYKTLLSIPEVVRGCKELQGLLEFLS
Chain of UniProt Q9HBM1 (Q9HBM1 whole entry, looked up): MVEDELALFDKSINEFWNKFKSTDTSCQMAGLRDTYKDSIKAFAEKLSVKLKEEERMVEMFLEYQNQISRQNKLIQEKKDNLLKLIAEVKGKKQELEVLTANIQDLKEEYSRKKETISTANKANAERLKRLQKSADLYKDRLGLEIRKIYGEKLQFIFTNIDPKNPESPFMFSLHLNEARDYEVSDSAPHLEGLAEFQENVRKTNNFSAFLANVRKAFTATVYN
Chain of UniProt Q9H2H9 (Q9H2H9 whole entry, looked up): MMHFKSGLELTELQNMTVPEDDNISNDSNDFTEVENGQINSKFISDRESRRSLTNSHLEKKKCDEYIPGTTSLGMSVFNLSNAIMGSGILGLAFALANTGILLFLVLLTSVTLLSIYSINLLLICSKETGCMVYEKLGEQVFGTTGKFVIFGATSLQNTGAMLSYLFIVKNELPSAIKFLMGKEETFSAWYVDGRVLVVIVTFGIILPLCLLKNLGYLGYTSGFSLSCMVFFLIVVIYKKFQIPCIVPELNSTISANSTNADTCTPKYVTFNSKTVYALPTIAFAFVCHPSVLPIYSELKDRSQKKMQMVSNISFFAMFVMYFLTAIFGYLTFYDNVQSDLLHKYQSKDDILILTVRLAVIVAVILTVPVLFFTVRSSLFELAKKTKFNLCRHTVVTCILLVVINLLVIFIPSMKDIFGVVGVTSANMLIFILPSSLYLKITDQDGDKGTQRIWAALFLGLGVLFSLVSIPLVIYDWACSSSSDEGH
Chain of UniProt Q16594 (Q16594 whole entry, looked up): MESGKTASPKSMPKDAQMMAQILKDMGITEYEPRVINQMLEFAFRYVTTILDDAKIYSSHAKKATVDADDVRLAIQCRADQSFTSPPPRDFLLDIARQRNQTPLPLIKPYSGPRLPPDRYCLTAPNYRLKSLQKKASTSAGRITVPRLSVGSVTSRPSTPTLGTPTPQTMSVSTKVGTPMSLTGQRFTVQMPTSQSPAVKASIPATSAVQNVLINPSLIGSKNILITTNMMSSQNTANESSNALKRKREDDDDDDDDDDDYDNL
Chain of UniProt P50225 (P50225 whole entry, looked up): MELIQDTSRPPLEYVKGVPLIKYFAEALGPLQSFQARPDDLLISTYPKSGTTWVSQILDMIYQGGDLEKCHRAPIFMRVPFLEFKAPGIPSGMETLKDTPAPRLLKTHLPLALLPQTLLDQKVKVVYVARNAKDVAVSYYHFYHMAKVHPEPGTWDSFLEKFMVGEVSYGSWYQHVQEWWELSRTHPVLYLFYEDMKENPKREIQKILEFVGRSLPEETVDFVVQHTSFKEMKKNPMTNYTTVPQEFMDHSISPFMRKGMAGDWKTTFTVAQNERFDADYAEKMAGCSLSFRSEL
Chain of UniProt O43805 (O43805 whole entry, looked up): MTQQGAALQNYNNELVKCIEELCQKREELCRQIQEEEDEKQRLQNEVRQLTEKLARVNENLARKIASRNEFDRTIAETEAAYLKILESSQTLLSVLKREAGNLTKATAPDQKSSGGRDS
Chain of UniProt Q9NYA1 (Q9NYA1 whole entry, looked up): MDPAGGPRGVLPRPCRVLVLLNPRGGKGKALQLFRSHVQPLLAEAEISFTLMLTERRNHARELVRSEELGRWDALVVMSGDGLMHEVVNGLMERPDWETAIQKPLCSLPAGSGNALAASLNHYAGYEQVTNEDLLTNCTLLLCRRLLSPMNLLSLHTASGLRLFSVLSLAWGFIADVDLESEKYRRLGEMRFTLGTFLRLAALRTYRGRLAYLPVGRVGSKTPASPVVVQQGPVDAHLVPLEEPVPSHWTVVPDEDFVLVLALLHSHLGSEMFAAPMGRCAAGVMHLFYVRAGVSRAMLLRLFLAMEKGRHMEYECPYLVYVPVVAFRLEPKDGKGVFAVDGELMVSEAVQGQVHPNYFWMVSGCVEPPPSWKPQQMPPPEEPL
Chain of UniProt Q9H2D1 (Q9H2D1 whole entry, looked up): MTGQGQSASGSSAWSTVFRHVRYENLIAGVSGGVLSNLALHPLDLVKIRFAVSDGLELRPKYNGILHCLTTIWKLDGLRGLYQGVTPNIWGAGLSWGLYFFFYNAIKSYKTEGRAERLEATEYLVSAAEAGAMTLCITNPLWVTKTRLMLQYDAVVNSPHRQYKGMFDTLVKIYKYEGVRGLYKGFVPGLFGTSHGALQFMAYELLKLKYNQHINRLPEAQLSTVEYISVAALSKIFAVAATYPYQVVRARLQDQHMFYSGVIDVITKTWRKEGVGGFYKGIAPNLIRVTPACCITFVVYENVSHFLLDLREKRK
Chain of UniProt Q8IX90 (Q8IX90 whole entry, looked up): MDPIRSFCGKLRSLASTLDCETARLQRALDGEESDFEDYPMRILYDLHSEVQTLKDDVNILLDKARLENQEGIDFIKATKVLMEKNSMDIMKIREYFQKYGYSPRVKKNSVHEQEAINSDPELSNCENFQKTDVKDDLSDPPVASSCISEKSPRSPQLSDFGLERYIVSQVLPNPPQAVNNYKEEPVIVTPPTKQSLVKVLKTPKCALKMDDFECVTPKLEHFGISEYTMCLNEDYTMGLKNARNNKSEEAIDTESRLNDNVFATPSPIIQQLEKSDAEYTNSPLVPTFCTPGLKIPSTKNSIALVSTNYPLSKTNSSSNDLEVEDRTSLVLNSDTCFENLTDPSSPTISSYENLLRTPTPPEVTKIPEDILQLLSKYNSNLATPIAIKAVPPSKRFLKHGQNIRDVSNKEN

Target | log2 fold change (nilotinib) | log2 fold change [1] | log2 fold change (dasatinib) | log2 fold change [2] | log2 fold change [3] | log2 fold change (quisinostat) | log2 fold change (tipifarnib) | log2 fold change [4] | log2 fold change [5] | log2 fold change [6] | log2 fold change [7] | log2 fold change (vorinostat) | log2 fold change (silmitasertib) | log2 fold change [8] | log2 fold change (entospletinib)
SSU72 (UniProt Q9NP77) | 0.031 | -0.007 | -0.008 | -0.028 | 0.037 | -0.002 | 0.02 | -0.021 | -0.013 | 0.041 | 0.015 | 0.112 | -0.026 | -0.021 | -0.014
SPHK1 isoform 2 (UniProt Q9NYA1) | 0.03 | -0.034 | -0.007 | -0.071 | 0.025 | 0.084 | -0.058 | -0.028 | -0.005 | 0.052 | 0.091 | -0.408 | 0.089 | -0.167 | 0.032
SLC25A32 (UniProt Q9H2D1) | 0.007 | 0.033 | 0.011 | 0.043 | -0.055 | -0.015 | 0.016 | 0.023 | -0.029 | -0.026 | 0.053 | 0.23 | -0.008 | 0.046 | 0.033
SF3B6 (UniProt Q9Y3B4) | 0.045 | 0.013 | -0.036 | -0.028 | -0.038 | 0.016 | 0.021 | 0 | -0.054 | -0.03 | 0.018 | -0.273 (active) | 0.026 | 0.007 | -0.015
SMAP2 (UniProt Q8WU79) | -0.058 | 0.026 | -0.013 | 0.037 | 0.06 | 0.072 | -0.038 | 0.076 | 0.026 | 0.022 | 0 | -0.032 | 0.017 | -0.04 | -0.028
TAF9 (UniProt Q16594) | -0.043 | 0.049 | -0.017 | -0.003 | 0.021 | -0.055 | -0.029 | 0.013 | 0.084 | -0.024 | 0.002 | -0.099 | -0.011 | -0.003 | -0.017
SMAD9 (UniProt O15198) | 0.066 | 0.054 | 0.062 | -0.028 | -0.038 | -0.036 | -0.021 | 0.016 | 0.02 | -0.065 | 0.007 | -0.436 (active) | 0.023 | -0.012 | 0.017
SLC25A25 isoform 3 (UniProt Q6KCM7) | 0.027 | -0.015 | 0.03 | -0.063 | 0.031 | -0.038 | -0.006 | 0.021 | 0.007 | -0.025 | 0.016 | 0.054 | 0.02 | -0.036 | 0.001
SSNA1 (UniProt O43805) | -0.038 | 0.057 | -0.004 | -0.004 | -0.079 | 0.081 | 0.007 | -0.039 | 0.006 | 0.019 | -0.036 | -0.34 (active) | 0 | -0.023 | -0.065
SKA3 (UniProt Q8IX90) | -0.046 | -0.018 | -0.028 | 0.023 | 0.002 | -0.093 | -0.02 | 0.044 | 0.034 | -0.004 | -0.007 | -0.247 (active) | 0 | -0.022 | 0.006
SYNE2 isoform 2 (UniProt Q8WXH0) | 0.086 | -0.034 | 0.032 | -0.002 | -0.024 | -0.176 | 0.005 | -0.043 | -0.021 | -0.091 | 0.071 | 0.088 | -0.015 | 0.051 | -0.003
SPAG5 (UniProt Q96R06) | 0.026 | -0.013 | -0.006 | 0.001 | 0.02 | -0.051 | -0.045 | 0.001 | 0.004 | -0.008 | 0.038 | -0.298 (active) | 0.042 | -0.007 | 0.008
SLC38A1 (UniProt Q9H2H9) | -0.001 | 0.007 | 0.001 | -0.002 | -0.041 | -0.123 | -0.032 | -0.015 | 0.001 | -0.024 | -0.015 | 0.099 | 0 | 0.008 | -0.015
SRSF2 (UniProt Q01130) | -0.038 | 0 | -0.003 | -0.029 | 0.033 | -0.056 | 0.01 | 0.002 | -0.008 | -0.01 | 0.023 | 0.087 | -0.017 | -0.043 | -0.055
TANGO6 (UniProt Q9C0B7) | 0.042 | -0.056 | -0.006 | 0.019 | 0.025 | -0.056 | 0.044 | 0.046 | -0.037 | -0.001 | 0.007 | -0.389 (active) | 0.019 | -0.037 | -0.009
SULT1A1 (UniProt P50225) | 0.029 | -0.074 | 0.009 | -0.028 | -0.007 | -0.006 | -0.043 | 0.047 | 0.007 | -0.021 | 0.077 | -0.273 (active) | 0.036 | -0.021 | 0.071
SMN1 (UniProt Q16637) | 0.012 | 0.019 | -0.005 | -0.023 | 0.05 | -0.146 | 0 | -0.001 | 0.047 | 0 | -0.014 | -0.278 (active) | 0.035 | 0.052 | -0.024
SNCA (UniProt P37840) | 0.148 | 0.075 | 0.128 | -0.032 | 0.019 | -0.031 | 0.159 | -0.112 | -0.049 | 0 | 0.069 | 0.161 | -0.235 | -0.023 | -0.126
SRPK1 (UniProt Q96SB4) | -0.002 | 0.069 | -0.01 | -0.03 | 0.017 | -0.108 | -0.03 | 0.283 (active) | -0.021 | -0.069 | -0.043 | -0.172 | 0.119 | 0 | 0.012
SUZ12 (UniProt Q15022) | 0.03 | -0.025 | 0.037 | -0.013 | -0.008 | -0.005 | 0.016 | -0.007 | -0.013 | -0.026 | -0.064 | -0.156 | 0.023 | 0.021 | 0.043
SPC25 (UniProt Q9HBM1) | 0.042 | -0.02 | 0.002 | 0.03 | 0.046 | -0.019 | 0 | -0.01 | 0.002 | 0 | 0.026 | -0.266 (active) | 0 | 0.016 | -0.004
